Data: the supplement of paper PMC3334620
Whole data set: some 33,000 sequences, median “E-score (-0.5 to 0.5)” near -0.021, cut for the highest 2% near 0.32. This is one part of a sample in which the highest values are shown more often than they occur.

These sequences were tested against T1, Zap1 (UniProt P47043) (assay: PBM E-score (8-mer binding enrichment) (E-score (-0.5 to 0.5)); higher = stronger / more preferred TF binding). Conditions: protein concentration: 200 nM; construct: GST-full length.
T1 sequence: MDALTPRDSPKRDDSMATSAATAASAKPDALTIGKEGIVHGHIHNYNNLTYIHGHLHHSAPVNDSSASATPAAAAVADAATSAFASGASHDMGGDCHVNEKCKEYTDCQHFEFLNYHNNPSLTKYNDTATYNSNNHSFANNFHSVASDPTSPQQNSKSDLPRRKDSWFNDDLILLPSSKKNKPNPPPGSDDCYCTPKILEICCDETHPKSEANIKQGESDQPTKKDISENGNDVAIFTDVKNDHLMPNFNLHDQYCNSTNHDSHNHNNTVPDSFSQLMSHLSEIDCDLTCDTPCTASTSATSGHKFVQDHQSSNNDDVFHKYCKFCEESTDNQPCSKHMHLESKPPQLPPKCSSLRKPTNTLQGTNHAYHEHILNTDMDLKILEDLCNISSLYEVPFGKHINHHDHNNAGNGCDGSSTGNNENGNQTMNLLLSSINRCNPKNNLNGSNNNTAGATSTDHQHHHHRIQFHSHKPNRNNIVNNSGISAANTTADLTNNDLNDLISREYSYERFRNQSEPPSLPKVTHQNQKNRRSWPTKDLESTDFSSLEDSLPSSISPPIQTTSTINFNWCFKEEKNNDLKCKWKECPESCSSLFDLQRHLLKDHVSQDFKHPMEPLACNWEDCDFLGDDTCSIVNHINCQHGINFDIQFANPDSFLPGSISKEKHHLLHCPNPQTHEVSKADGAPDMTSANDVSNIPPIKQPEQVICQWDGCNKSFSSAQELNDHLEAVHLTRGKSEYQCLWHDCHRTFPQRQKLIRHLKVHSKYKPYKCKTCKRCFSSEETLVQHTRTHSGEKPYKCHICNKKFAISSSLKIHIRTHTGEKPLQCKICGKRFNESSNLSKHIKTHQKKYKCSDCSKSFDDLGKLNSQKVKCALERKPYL
Outline: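 PURExpress in vitro transcription/translation supplied GST-tagged yeast transcription factors, either full-length or DNA-binding domain. Applied at about 100-200 nM to universal all-10-mer Agilent arrays double-stranded by primer extension, the bound protein was detected with fluorescent anti-GST. E-scores, modified Wilcoxon-Mann-Whitney statistics, were given by the Universal PBM Analysis Suite to ungapped eight-base words pooled with their reverse complements after masliner normalisation.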

| Sequence | PBM E-score |
| --- | --- |
| CTGGTTAA | 0.225 |
| ACAAGGGT | 0.387 |
| TAGACATA | 0.0776 |
| CATAACGG | -0.0515 |
| GGGGCCTA | -0.136 |
| CCAAAAAC | 0.256 |
| TCCGCGAA | 0.05 |
| AAATATAT | 0.224 |
| AAAGGTTC | 0.293 |
| ACGGTTCT | 0.0709 |
| AACCCCGT | 0.277 |
| ATCCAGAA | 0.159 |
| AATGACCA | 0.334 |
| GTGGGTGA | 0.0723 |
| ACGCATTA | 0.12 |
| GTAGGTTA | 0.39 |
| CAGCGCAG | -0.221 |
| CCAACTGC | -0.165 |
| TCCATAAA | 0.061 |
| AGCCGCTC | -0.0957 |
| GTTCAAAA | 0.0198 |
| AAGGTTGT | 0.384 |
| ACGTGAGC | -0.116 |
| CAGCTCAA | -0.0501 |
| AACCCACG | 0.156 |
| ACAAAGGT | 0.352 |

| Sequence | PBM E-score |
| --- | --- |
| ACCTTTTA | 0.411 |
| ACTTTAGC | -0.16 |
| ACGTTACT | 0.143 |
| AACTAACA | 0.153 |
| TTGCTAAA | -0.0992 |
| CCACCCAA | -0.0177 |
| ATTACCTG | 0.149 |
| AAATGGCT | 0.00044 |
| ATAGGTTG | 0.16 |
| ACACAATC | 0.00143 |
| CACCCGGA | 0.235 |
| ACCACAAG | 0.259 |
| AGCGCCAG | -0.256 |
| GAGGTAAC | 0.365 |
| CAGGGTCA | 0.417 |
| CGGGTAAG | -0.078 |
| CCAATAGA | -0.224 |
| AAAGGTTG | 0.336 |
| AACTGTCT | -0.105 |
| ACCCTACC | 0.364 |
| ATTGGTTG | 0.186 |
| TACCGGTA | 0.355 |
| AAGGGGGA | -0.245 |
| GAGGTAAA | 0.199 |
| GCAGGGGA | -0.177 |
| AAGTACCA | 0.211 |

| Sequence | PBM E-score |
| --- | --- |
| TAAGGTGA | 0.155 |
| CTAACCAG | 0.146 |
| AACCCACA | 0.331 |
| ACAGCGAC | -0.152 |
| TACCCAGA | 0.265 |
| GTAGGGTA | 0.429 |
| CAGTACTG | -0.118 |
| AGCAGGGG | -0.0612 |
| ACAGTAGG | -0.209 |
| GACCTTCA | 0.0992 |
| CAAGATGC | -0.0715 |
| AGTAACCA | 0.387 |
| TAGGGTGA | 0.299 |
| GTGAGCGA | 0.1 |
| AAGGTAGA | 0.106 |
| AACCTTAT | 0.312 |
| AGCTCTTG | -0.246 |
| AGCGACCG | -0.13 |
| CTTAATCC | -0.131 |
| GCTTCAAC | 0.00654 |
| GAGAGCAA | -0.227 |
| AGCGTAAC | 0.199 |
| CGACGAAC | -0.0937 |
| GATGGTAC | 0.199 |
| CGGTCACG | 0.203 |
| GGCCCTGA | -0.137 |

| Sequence | PBM E-score |
| --- | --- |
| AGTGATGA | -0.0675 |
| GAGACCTC | 0.0168 |
| CAGTTATC | 0.0632 |
| ACTGTGGG | -0.145 |
| AGCGGTTA | 0.405 |
| TAGTTAAA | 0.234 |
| CATCAGCG | -0.182 |
| CACCTCTA | 0.22 |
| CTATAACC | 0.446 |
| AAAAGGGT | 0.386 |
| GATAGCTA | -0.298 |
| CCGTGACA | -0.136 |
| AACCACAT | 0.234 |
| CTAGGTCA | 0.117 |
| ACTGCGCA | -0.0699 |
| CTCAACCA | 0.00637 |
| ATGGTTGG | -0.0414 |
| AGCCTTAT | -0.0493 |
| GCAGATGC | -0.337 |
| ACCAAATC | 0.0501 |
| AGAGTCAT | -0.0584 |
| CCAAAACC | 0.331 |
| CGAGCTAA | -0.031 |
| GACCCTAA | 0.433 |
| TCCTTGAA | 0.158 |
| GGTTACGA | 0.465 |
